Results published in PubChem BioAssay (NCATS).
Records with an inconclusive call do not appear. Activity calls are given as the source filed them. Calls follow the shape of the dose curve; as a rule, active = well fitted inhibition curve with a large enough effect; inconclusive = small, poorly fitted or top-dose-only effect; inactive = flat fitted curve, though single readings scatter.

How the values were obtained:
Assay in all cases: qHTS profiling for inhibitors of Plasmodium falciparum proliferation (AID 504749); also: nearly all actives have a fitted effect of over 60% in size
[1] = test system: CP250; conditions: P. falciparum in erythrocytes, SYBR Green DNA, 72 h; series mostly up to 12.8 µM
How it was run: (§1)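 SYBR Green fluorescence (ex 485 nm, em 535 nm) reports parasite DNA after 72 h compound exposure of infected red cells at 0.3% parasitemia, 2.5% hematocrit; signal normalized to 0.29 uM artemisinin and vehicle wells.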

[2] = test system: CP252; conditions: P. falciparum in erythrocytes, SYBR Green DNA, 72 h; series mostly up to 12.8 µM
How it was run: as §1

[3] = test system: CP256; conditions: P. falciparum in erythrocytes, SYBR Green DNA, 72 h; series mostly up to 28.7 µM
How it was run: as §1

[4] = test system: CP262; conditions: P. falciparum in erythrocytes, SYBR Green DNA, 72 h; series mostly up to 28.7 µM
How it was run: as §1

[5] = test system: CP268; conditions: P. falciparum in erythrocytes, SYBR Green DNA, 72 h; series mostly up to 28.7 µM
How it was run: as §1

[6] = test system: CP269; conditions: P. falciparum in erythrocytes, SYBR Green DNA, 72 h; series mostly up to 28.7 µM
How it was run: as §1

[7] = test system: CP286; conditions: P. falciparum in erythrocytes, SYBR Green DNA, 72 h; series mostly up to 28.7 µM
How it was run: as §1

[8] = test system: CP291; conditions: P. falciparum in erythrocytes, SYBR Green DNA, 72 h; series mostly up to 28.7 µM
How it was run: as §1

[9] = test system: CP297; conditions: P. falciparum in erythrocytes, SYBR Green DNA, 72 h; series mostly up to 28.7 µM
How it was run: as §1

[10] = test system: CP305; conditions: P. falciparum in erythrocytes, SYBR Green DNA, 72 h; series mostly up to 28.7 µM
How it was run: as §1

[11] = test system: CP315; conditions: P. falciparum in erythrocytes, SYBR Green DNA, 72 h; series mostly up to 28.7 µM
How it was run: as §1

[12] = test system: CP325; conditions: P. falciparum in erythrocytes, SYBR Green DNA, 72 h; series mostly up to 28.7 µM
How it was run: as §1

[13] = test system: CP329; conditions: P. falciparum in erythrocytes, SYBR Green DNA, 72 h; series mostly up to 28.7 µM
How it was run: as §1

[14] = test system: DFO2036; conditions: P. falciparum in erythrocytes, SYBR Green DNA, 72 h; series mostly up to 28.7 µM
How it was run: as §1

[15] = test system: DIV17; conditions: P. falciparum in erythrocytes, SYBR Green DNA, 72 h; series mostly up to 28.7 µM
How it was run: as §1

[16] = test system: DIV30; conditions: P. falciparum in erythrocytes, SYBR Green DNA, 72 h; series mostly up to 28.7 µM
How it was run: as §1

[17] = test system: Dd2; conditions: P. falciparum in erythrocytes, SYBR Green DNA, 72 h; series mostly up to 28.7 µM
How it was run: as §1

[18] = test system: FAB9; conditions: P. falciparum in erythrocytes, SYBR Green DNA, 72 h; series mostly up to 28.7 µM
How it was run: as §1

[19] = test system: HB3; conditions: P. falciparum in erythrocytes, SYBR Green DNA, 72 h; series mostly up to 28.7 µM
How it was run: as §1

[20] = test system: ICS; conditions: P. falciparum in erythrocytes, SYBR Green DNA, 72 h; series mostly up to 28.7 µM
How it was run: as §1

[21] = test system: JCK; conditions: P. falciparum in erythrocytes, SYBR Green DNA, 72 h; series mostly up to 28.7 µM
How it was run: as §1

[22] = test system: N140; conditions: P. falciparum in erythrocytes, SYBR Green DNA, 72 h; series mostly up to 28.7 µM
How it was run: as §1

[23] = test system: P93_24; conditions: P. falciparum in erythrocytes, SYBR Green DNA, 72 h; series mostly up to 28.7 µM
How it was run: as §1

[24] = test system: P94_40; conditions: P. falciparum in erythrocytes, SYBR Green DNA, 72 h; series mostly up to 28.7 µM
How it was run: as §1

[25] = test system: PC15; conditions: P. falciparum in erythrocytes, SYBR Green DNA, 72 h; series mostly up to 28.7 µM
How it was run: as §1

[26] = test system: SC27B; conditions: P. falciparum in erythrocytes, SYBR Green DNA, 72 h; series mostly up to 28.7 µM
How it was run: as §1

[27] = test system: TAB113; conditions: P. falciparum in erythrocytes, SYBR Green DNA, 72 h; series mostly up to 28.7 µM
How it was run: as §1

[28] = test system: W2; conditions: P. falciparum in erythrocytes, SYBR Green DNA, 72 h; series mostly up to 12.8 µM
How it was run: as §1

Measured: Potency
Potency is read from the fitted curve at half-maximal effect.

CC(=O)OC1C[C@H](O[C@@H]2C(O)C[C@H](O[C@@H]3C(O)C[C@@H](OC4CC[C@]5(C)C(CCC6C5CC(O)[C@@]5(C)C(C7=CC(=O)OC7)CC[C@@]65O)C4)OC3C)OC2C)O[C@H](C)[C@H]1O[C@H]1OC(CO)C(O)C(O)C1O (stereo partly drawn)
inactive: [1] | [2] | [3] | [4] | [5] | [6] | [7] | [8] | [9] | [10] | [11] | [12] | [13] | [14] | [16] | [17] | [18] | [21] | [22] | [24] | [26] | [27]
active: [15] 13.5 µM | [19] 12.6 µM | [20] 5.62 µM | [23] 12.6 µM | [25] 5.01 µM | [28] 13.5 µM
